Compounds with a hit are over-represented: about 3.8% of the library has one in this group of screens.
HepG2 viability – qHTS for Inhibitors of TGF-b: Cytotox Counterscreen; HepG2 CAGA-GFP viability, ATP luminescence, 18 h; Potency, µM (top dose mostly 46.1 µM), inactives show at the top dose activity change, negative = cytotoxicity, most hits filed as cytotoxic; 410,000 tested, 0.76% active
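CellTiter-Glo luminescence gave cytotoxicity after 18 hours at 37 degrees C. The cells were HepG2 CAGA-GFP in 1% FBS DMEM, stimulated with 500 pg/mL TGF-beta after compound addition. %Activity was normalised to no-cell wells (complete cell-killing) and DMSO (no toxicity), and curves were fitted and classified.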
A549 viability – Nrf2 qHTS screen for inhibitors: counterscreen for cytotoxicity; A549 ARE-Fluc cells, CellTiter-Fluor viability, 18-24 h; Potency, µM (titrated, usually from 46 µM), inactives show at the highest dose activity change, negative = cytotoxicity, actives largely listed as inhibitors; 390,000 tested, 0.16% active; AID 504648, 2011; also: % is scaled to controls: 0 for no effect and ±100 for the full control effect
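A549 ARE_Fluc cells in 5% FBS OPTI-MEM were exposed to compounds in concentration-response for 18-24 h at 37 deg C. Viability was read by CellTiter-Fluor fluorescence (Ex 405/Em 525) after 30 min, before the luciferase read.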
ATXN viability – Viability Counterscreen for Primary qHTS for Inhibitors of ATXN expression; S2 cells (HEK-293 line with an ATXN2-luciferase reporter) viability, CellTiter-Fluor protease fluorescence, 24 h; Potency, µM (top dose mostly 56.7 µM), usual class: cytotoxic; 400,000 tested, 0.49% active; AID 651635, 2014; also: nearly all actives have a fitted effect of over 40% in size
TGFb inhibitor – qHTS for Inhibitors of TGF-b. HepG2 CAGA-GFP TGF-b/SMAD3 reporter, GFP fluorescence, 18 h; TGF-beta stimulated, 500 pg/mL final. Potency, µM (series often up to 46.1 µM), inactives show top-dose activity, negative = inhibition, actives largely listed as inhibitors. 410,000 tested, 1.2% active; also: % is scaled to controls: 0 for no effect and ±100 for the full control effect; nearly all actives have a fitted effect of over 65% in size
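Inhibition was scored as loss of TGF-beta-induced (500 pg/mL final, 18 hours, 37 degrees C) GFP in HEPG2 cells carrying a CAGA-GFP reporter, in DMEM with 1% FBS. Well GFP was summed per cell; Activity was normalised to unstimulated and stimulated DMSO wells, then concentration-response fitting.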
ATXN2 expr inh – Primary qHTS for Inhibitors of ATXN expression. HEK-293 ATXN2-luciferase reporter, luminescence, 24 h. Potency, µM (titrated, usually from 57 µM), for inactives: top-dose activity change, negative = inhibition, actives largely listed as inhibitors. 360,000 tested, 0.72% active. AID 1745845, 2022; also: % is scaled to controls: 0 for no effect and ±100 for the full control effect; nearly all actives have a fitted effect of over 55% in size
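qHTS (up to 57 uM final) was run with 24 h compound exposure of reporter cells at 37 °C. Each well was multiplexed: SteadyGlo luminescence measured ATXN2-luciferase expression after a fluorogenic Gly-Phe-AFC viability readout (25 uM final).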
Nrf2 block – Nrf2 qHTS screen for inhibitors; A549 ARE-Fluc reporter, luciferase luminescence, 18-24 h; Potency, µM (highest dose often 46 µM), for the others: top-dose activity change, negative = inhibition, hits mostly inhibitors; 360,000 tested, 2.1% active; AID 504444, 2011; also: % is scaled to controls: 0 for no effect and ±100 for the full control effect; nearly all actives have a fitted effect of over 60% in size
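A549 ARE_Fluc cells (5000/well, 5% FBS OPTI-MEM) pre-incubated 2 h, then treated with compounds 18-24 h at 37C/5% CO2 in concentration-response. CellTiter-Fluor viability read first; BugLite luciferase luminescence after 15 min at room temperature gives Nrf2 activity.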
* marks the source's active call; other numbers are inactive results; i = inactive; ? = inconclusive; . = no result shown; ! = not active in a repeat; [ ] = remark or other dose. Calls follow the shape of the dose curve; as a rule, active = well fitted curve in the direction sought with a large enough effect; inconclusive = small, poorly fitted or top-dose-only effect, or another doubt; inactive = no such curve, though single readings can be large; an effect the other way counts as inactive or inconclusive. Potency is read from the fitted curve at half-maximal effect.

SMILES	HepG2 viability	A549 viability	ATXN viability	TGFb inhibitor	ATXN2 expr inh	Nrf2 block
Cc1ccc(NS(=O)(=O)c2ccc3c(c2)CC(C)N3C(=O)C2CCC2)cc1Cl (centres undefined)	-18%	-16%	i	?	?	21µM*
CCOc1c2ccc(C(=O)NCc3cc(C(F)(F)F)cc(C(F)(F)F)c3)cc2nn1CCOC	-24%	-6%	i	-23%	-5%	?
COc1ccc2cc3c(N)nn(C(=O)Cc4c[nH]c5ccccc45)c3nc2c1	-53%	-2%	?	?	.	16µM*
O=C(NCCS(=O)(=O)N1CCN(c2cccc(Cl)c2)CC1)C(c1ccccc1)c1ccccc1	-19%	-1%	.	-3%	.	.
CC(C)c1ccc(Nc2c(-c3ccccn3)nc3ccccn23)cc1	10µM*	?	?	?	?	?
CC1(c2nnnn2-c2ccc3c(c2)OCCO3)CCC(=O)N1C1CCN(Cc2ccccc2)CC1 (centres undefined)	.	.	?	.	-11%	.
CC(/C=C/c1ccc(N(C)C)cc1)=N/N=C1/NC(=O)CC(C(=O)Nc2ccc(Cl)cc2)S1 (centres undefined)	-38%	18µM*	?	10µM*	26%	?
Cc1ccc(SC(C)C(=O)Nc2cccnc2)cc1 (centres undefined)	-5%	-3%	i	-1%	-6%	12%
Oc1c(CN2CCCCC2)cc(COCc2ccccc2)c2cccnc12	-93%	?	?	?	3.2µM*	?
Cc1ccc2oc(/N=C(\N)NC(=O)C(C)(C)C)nc2c1	-26%	0%	i	0%	-82%	13µM*
CCOC(=O)c1nc(Nc2ccccc2CC)c2ccccc2n1	-28%	4%	.	-12%	-19%	23µM*
CCOc1ccc(N(CC)S(=O)(=O)N2CCCC(C(=O)Nc3ccc(OC)c(OC)c3)C2)cc1 (centres undefined)	-22%	12%	.	-26%	.	21µM*
COc1cc(OC)c(Nc2nc3ccccc3c3nncn23)cc1Cl	-6%	3%	i	0%	2%	3%
Cc1sc2ncnc(N3CCC(C(=O)NCC(=O)Nc4ccc(F)c(F)c4)CC3)c2c1C	-28%	?	?	?	?	18µM*
COc1ccc(C(=O)Nc2ccc(C(=O)Nc3cccc(C)c3)cc2)cc1	3%	-7%	10µM*	-2%	?	-5%
COc1ccc(/C=C/C(=O)c2ccc3c4c(cccc24)CC3)cc1OC	-56%	-3%	i	?	16µM*	18µM*
CC(=O)Nc1c([N+](=O)[O-])cc2[nH]c(=O)[nH]c2c1[N+](=O)[O-]	-4%	1%	i	8%	-13%	-23%
Cc1ccc(Cn2c(-c3ccccc3)nc3ccccc32)cc1	-21%	6%	?	-29%	6%	-8%
CCCCc1oc2ccccc2c1C(=O)c1cc(I)c(OCCN(CC)CC)c(I)c1	-35%	-4%	.	21%	28µM*!	2%
O=C(CSc1nc2ccccc2n1Cc1ccccc1)N/N=C/c1ccco1	-15%	-18%	i	-17%	-10%	8.2µM*
Cc1cc(OCC(=O)OCC(=O)N(C)C2CCS(=O)(=O)C2)ccc1Cl (centres undefined)	-3%	6%	i	-4%	-5%	2%
COc1cc(C(=O)Nc2ccc3nc(N4CCOCC4)sc3c2)cc(OC)c1OC	-17%	-3%	i	2%	6%	-16%
CCOC(=O)C1CCC(CN(Cc2ccc(Cl)cc2)S(=O)(=O)c2cc(Cl)cc(Cl)c2)CC1 (centres undefined)	1%	7%	i	22%	0%	.
Cc1cc(C(=O)C(C)OC(=O)c2ccc(NC(=O)CC#N)cc2)c(C)n1-c1ccccc1 (centres undefined)	16%	-12%	i	6%	?	18µM*
COc1ccc(C(C(=O)NC(C)(C)C)N(C(=O)CCC(=O)Nc2cc(C)on2)c2c(C)cccc2C)cc1 (centres undefined)	1%	-11%	i	1%	-20%	-17%
SMILES	HepG2 viability	A549 viability	ATXN viability	TGFb inhibitor	ATXN2 expr inh	Nrf2 block
Cc1ccc(NC(=O)c2nc(S(=O)(=O)Cc3ccccc3)ncc2Cl)cc1	22µM*	-15%	?	?	?	-21%
Fc1ccc(-c2nc(-c3c[nH]c4ccccc34)cs2)cc1	-19%	.	.	-8%	.	.
CCOc1ccc(C(=O)Nc2cc(C)ccn2)cc1	14µM*	4%	i	-19%	?	?
COc1ccccc1/C=C1\SC(=S)N(CCC(=O)NCCCN2CCOCC2)C1=O	-162%	23µM*	?	-17%	25%	?
Cc1cccc(C)c1OCCn1c(C2CC(=O)N(Cc3ccc(F)cc3)C2)nc2ccccc21 (centres undefined)	-57%	-2%	.	?	?	?
Cc1nc(-c2ccc(S(=O)(=O)N3CCN(CCc4ccccc4)CC3)s2)cs1	14%	-7%	i	1%	0%	23µM*
Cc1n[nH]c(C)c1CCc1nc2c3ccccc3nc(SCC(=O)Nc3ccc(F)cc3)n2n1	13µM*	-15%	?	?	?	.
Cc1ccc(S(=O)(=O)c2[nH]c(-c3ccccc3)nc2SCC(N)=O)cc1	-10%	-5%	i	11%	11%	8%
Fc1ccc2[nH]c3c(Cl)ncnc3c2c1	-18%	-1%	i	0%	-14%	4%
COc1cccc(Cn2c(=O)cc(C)c3c(C)nn(-c4ccc(C)cc4)c32)c1	-1%	-1%	i	-16%	0%	?
CCCCC[C@H]1CN(Cc2ccccc2)C(=O)[C@@H]1CC(=O)NCc1ccc(OC)cc1	-3%	-5%	i	10µM*	-15%	-7%
CC(=O)O[C@H]1[C@H](O)[C@H](Oc2c(O)c(C)c3c4c2[C@@H](C)CC[C@@H]4[C@@H](C)C[C@H]3C=C(C)C)O[C@@H](C)[C@H]1O	-114%	-13%	?	11µM*	?	11%

Screens deposited in PubChem by National Center for Advancing Translational Sciences (NCATS).
